Experimental data: PubChem BioAssay AID1159580 (chemical genetic matrix, 2015)
About 2,000 (36%) of roughly 5,500 compounds were called active. Another 18% or so got no clear call; they are omitted. No stated cut-off is given here; in the data, active means normalized growth mostly below about 0.91 (no sharp cut-off); inconclusive means no clear call, values can overlap the other calls; inactive means mostly above about 0.92. Some of the results follow.

Experiment: chemical genetic growth profiling, strain panel (AID 1159580);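 further: tested at 20 µM; growth read once vehicle control cultures reached saturation at 30 °C; 1 = growth at the plate median or of vehicle wells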
Conditions: S. cerevisiae deletion strains, growth OD

Measured: normalized growth

CC(C)(Oc1ccc(Cl)cc1)C(=O)O
inactive: locus YAL013W, strain DEP1, stronger effect = lower value 1 | locus YAL021C, strain ccr4, stronger effect = lower value 1.02 | locus YAL026C, strain drs2, stronger effect = lower value 1.03 | locus YAL030W, strain snc1, stronger effect = lower value 0.996 | locus YBL061C, strain skt5, stronger effect = lower value 1.04 | locus YBR009C, strain hhf1, stronger effect = lower value 0.988 | locus YBR021W, strain FUR4, stronger effect = lower value 1.12 | locus YBR023C, strain chs3, stronger effect = lower value 1.03 | locus YBR171W, strain sec66, stronger effect = lower value 1.02 | locus YBR229C, strain ROT2, stronger effect = lower value 0.998 | locus YBR231C, strain swc5, stronger effect = lower value 0.997 | locus YBR279W, strain paf1, stronger effect = lower value 1.02 | locus YCL011C, strain gbp2, stronger effect = lower value 1 | locus YCL016C, strain dcc1, stronger effect = lower value 1.03 | locus YCL029C, strain bik1, stronger effect = lower value 0.956 | locus YCL069W, strain vba3, stronger effect = lower value 1.01 | locus YCR088W, strain abp1, stronger effect = lower value 1.01 | locus YDL005C, strain med2, stronger effect = lower value 1.02 | locus YDL035C, strain GPR1, stronger effect = lower value 0.997 | locus YDL040C, strain nat1, stronger effect = lower value 0.996 | locus YDL074C, strain BRE1, stronger effect = lower value 0.949 | locus YDL101C, strain DUN1, stronger effect = lower value 0.986 | locus YDL134C, strain PPH21, stronger effect = lower value 1 | locus YDL185W, strain tfp1, stronger effect = lower value 0.938 | locus YDL192W, strain arf1, stronger effect = lower value 0.981 | locus YDR001C, strain nth1, stronger effect = lower value 1 | locus YDR069C, strain doa4, stronger effect = lower value 1.01 | locus YDR101C, strain arx1, stronger effect = lower value 0.979 | locus YDR137W, strain rgp1, stronger effect = lower value 1.01 | locus YDR150W, strain NUM1, stronger effect = lower value 0.995 | locus YDR159W, strain sac3, stronger effect = lower value 0.949 | locus YDR162C, strain NBP2, stronger effect = lower value 0.987 | locus YDR195W, strain ref2 0.979 | locus YDR297W, strain sur2, stronger effect = lower value 0.99 | locus YDR318W, strain mcm21, stronger effect = lower value 0.98 | locus YDR334W, strain swr1, stronger effect = lower value 1 | locus YDR335W, strain msn5, stronger effect = lower value 1.01 | locus YDR388W, stronger effect = lower value 0.979 | locus YDR392W, strain spt3, stronger effect = lower value 0.974 | locus YDR502C, strain sam2, stronger effect = lower value 0.993 | locus YEL003W, strain gim4, stronger effect = lower value 0.984 | locus YEL037C, strain rad23, stronger effect = lower value 1.01 | locus YEL061C, strain CIN8 (second series), stronger effect = lower value 1 | locus YEL061C, strain CIN8, stronger effect = lower value 1 | locus YER015W, strain faa2, stronger effect = lower value 1.01 | locus YER016W, strain bim1, stronger effect = lower value 1.03 | locus YER110C, stronger effect = lower value 0.983 | locus YER111C, strain swi4, stronger effect = lower value 1.01 | locus YER155C, strain BEM2 (second series), stronger effect = lower value 1.01 | locus YER155C, strain BEM2, stronger effect = lower value 0.983 | locus YER167W, strain BCK2, stronger effect = lower value 0.999 | locus YFR010W, strain ubp6, stronger effect = lower value 0.976 | locus YGL078C, strain dbp3, stronger effect = lower value 0.998 | locus YGL086W, strain mad1, stronger effect = lower value 0.997 | locus YGL167C, strain pmr1, stronger effect = lower value 1.01 | locus YGL173C, strain kem1, stronger effect = lower value 0.982 | locus YGL227W, strain vid30, stronger effect = lower value 0.993 | locus YGL240W, strain doc1, stronger effect = lower value 1 | locus YGL248W, strain PDE1, stronger effect = lower value 1 | locus YGL253W, strain hxk2, stronger effect = lower value 1.01 | locus YGR078C, strain PAC10, stronger effect = lower value 0.954 | locus YGR135W, strain pre9, stronger effect = lower value 1.01 | locus YGR229C, strain SMI1, stronger effect = lower value 1 | locus YGR252W, strain gcn5, stronger effect = lower value 1.23 | locus YHR013C, strain ard1, stronger effect = lower value 1.02 | locus YHR027C, strain rpn1, stronger effect = lower value 1 | locus YHR030C, strain SLT2, stronger effect = lower value 1 | locus YHR079C, strain IRE1 (second series), stronger effect = lower value 0.964 | locus YHR094C, strain hxt1, stronger effect = lower value 0.963 | locus YHR129C, strain ARP1, stronger effect = lower value 0.988 | locus YHR142W, strain chs7, stronger effect = lower value 1.04 | locus YHR200W, strain rpn10, stronger effect = lower value 0.977 | locus YIL066C, strain RNR3, stronger effect = lower value 0.99 | locus YIL073C, strain SPO22, stronger effect = lower value 0.948 | locus YIL125W, strain kgd1, stronger effect = lower value 0.98 | locus YIR030C, strain dcg1, stronger effect = lower value 0.988 | locus YJL092W, strain hpr5, stronger effect = lower value 1.02 | locus YJL095W, strain BCK1 (second series), stronger effect = lower value 1.02 | locus YJL095W, strain BCK1, stronger effect = lower value 0.976 | locus YJL115W, strain asf1, stronger effect = lower value 1.01 | locus YJL129C, strain trk1, stronger effect = lower value 1.03 | locus YJL134W, strain LCB3, stronger effect = lower value 0.999 | locus YJL154C, strain vps35, stronger effect = lower value 1.01 | locus YJL164C, strain tpk1, stronger effect = lower value 0.993 | locus YJL166W, strain qcr8, stronger effect = lower value 0.997 | locus YJL168C, strain set2, stronger effect = lower value 0.976 | locus YJL187C, strain SWE1 (second series), stronger effect = lower value 0.973 | locus YJR043C, strain POL32, stronger effect = lower value 0.985
